About 8,800 targets were measured; listed, in parts, are those with a hit and a random draw of the rest. About 0.5% of all pairs of compound and target were hits. Values without a mark were called inactive.
Key:
Assay in all cases: log2 fold change, soluble protein after heating vs DMSO (PISA); higher = thermal stabilisation; K562 lysate, 10 uM; active = over 0.2 and 3.5 SD of the protein, either way, in both replicates (recomputed)
[1] = compound: C=CC(=O)N1CCC[C@@H](n2nc(-c3ccc(Oc4ccccc4)cc3)c3c(N)ncnc32)C1 [ibrutinib]
Method in brief: (§1)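 Following dounce homogenisation of K562 pellets in PBS pH 7.4 with 1 mM MgCl2, crude extract at 1 mg/mL protein was incubated for 30 min with 10 μM compound. Aliquots were then heated for 3 min over 48°C-58°C and pooled, NP-40 was added to 0.5% at 4°C, and soluble protein was recovered as the supernatant at 21,000xg for 90 min. Channel-sum-equalised TMTpro 16plex LC-MS/MS quantified this protein. Each value, from duplicates, is a log-two fold change in thermal stability relative to solvent controls.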

[2] = compound: CC(=O)c1cnc2ccc(-c3cc(Cl)c(O)c(Cl)c3)nc2c1N[C@H]1CC[C@H](CN(C)C)CC1
Method in brief: as §1

[3] = compound: CC(C)(C)Cn1c(N)nc2ccc(-c3[nH]c(C(C)(C)C)nc3-c3ccc(F)cc3)nc21 [ralimetinib]
Method in brief: as §1

[4] = compound: CC(C)(O)CC(=O)NCCn1ccc2ncnc(Nc3ccc(Oc4cccc(C(F)(F)F)c4)c(Cl)c3)c21
Method in brief: as §1

[5] = compound: CC(C)C1=C2N=C(C=C(N2N=C1)NCC3=CC=CC=C3)NCCCCCCN
Method in brief: as §1

[6] = compound: CC1=C(C(CC(=O)N1)C2=CC=C(C=C2)C(F)(F)F)C(=O)NC3=C(C=C4C(=C3)C=NN4)F
Method in brief: as §1

[7] = compound: CC1=C(C2=C(C=C1)C(=O)C3=CC=CC=C3N2CCCN)C
Method in brief: as §1

[8] = compound: CC1=C(C=C(C=C1)NC(=O)C2=CC(=CC=C2)C(C)(C)C#N)NC3=CC4=C(C=C3)N=CN(C4=O)C
Method in brief: as §1

[9] = compound: CC1=C(C=C(C=C1)NC(=O)C2=CC(=CC=C2)N(C)C)NC(=O)C3=CC=C(C=C3)O
Method in brief: as §1

[10] = compound: CC1=CC=C(C=C1)SC2=C3C=C(SC3=CN=C2)C(=O)N
Method in brief: as §1

[11] = compound: CCCS(=O)(=O)Nc1ccc(F)c(C(=O)c2c[nH]c3ncc(-c4ccc(Cl)cc4)cc23)c1F [vemurafenib]
Method in brief: as §1

[12] = compound: CCCS(=O)(=O)Nc1ccc(F)c(C(=O)c2c[nH]c3ncc(Cl)cc23)c1F
Method in brief: as §1

[13] = compound: CCN(CCCOc1ccc2c(Nc3cc(CC(=O)Nc4cccc(F)c4)[nH]n3)ncnc2c1)CCOP(=O)(O)O [barasertib]
Method in brief: as §1

[14] = compound: CC[C@@H]1C(=O)N(C)c2cnc(Nc3ccc(C(=O)NC4CCN(C)CC4)cc3OC)nc2N1C1CCCC1
Method in brief: as §1

[15] = compound: CC[C@@H]1C(=O)N(C)c2cnc(Nc3ccc(C(=O)N[C@H]4CC[C@H](N5CCN(CC6CC6)CC5)CC4)cc3OC)nc2N1C(C)C [volasertib]
Method in brief: as §1

[16] = compound: CCn1c(C(=O)N(C2CC2)C2CC2)cc2c3c(ncn3C)c(Nc3cc(C)n(C)n3)nc21
Method in brief: as §1

[17] = compound: CCn1cc(-c2ccnc3[nH]c(-c4cccc(CN(C)C)c4)cc23)c(-c2ccc(NC(=O)N(C)C)cc2)n1
Method in brief: as §1

[18] = compound: CN1CCC(CNc2ccc3ncc(-c4cccc(OC(F)(F)F)c4)n3n2)CC1
Method in brief: as §1

[19] = compound: CN1CCN(CCOc2cc(OC3CCOCC3)c3c(Nc4c(Cl)ccc5c4OCO5)ncnc3c2)CC1 [saracatinib]
Method in brief: as §1

[20] = compound: CN1CCN(c2nc(C3=C(c4c[nH]c5ccccc45)C(=O)NC3=O)c3ccccc3n2)CC1 [sotrastaurin]
Method in brief: as §1

UniProt Q9NVX0, sequence (Q9NVX0 whole entry, looked up): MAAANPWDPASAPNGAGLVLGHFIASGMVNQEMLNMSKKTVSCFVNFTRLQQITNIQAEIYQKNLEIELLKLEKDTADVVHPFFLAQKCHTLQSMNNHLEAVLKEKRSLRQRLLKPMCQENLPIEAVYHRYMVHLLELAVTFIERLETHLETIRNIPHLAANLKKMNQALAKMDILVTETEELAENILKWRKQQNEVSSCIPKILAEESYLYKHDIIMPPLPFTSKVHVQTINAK
UniProt Q99871, sequence (Q99871 whole entry, looked up): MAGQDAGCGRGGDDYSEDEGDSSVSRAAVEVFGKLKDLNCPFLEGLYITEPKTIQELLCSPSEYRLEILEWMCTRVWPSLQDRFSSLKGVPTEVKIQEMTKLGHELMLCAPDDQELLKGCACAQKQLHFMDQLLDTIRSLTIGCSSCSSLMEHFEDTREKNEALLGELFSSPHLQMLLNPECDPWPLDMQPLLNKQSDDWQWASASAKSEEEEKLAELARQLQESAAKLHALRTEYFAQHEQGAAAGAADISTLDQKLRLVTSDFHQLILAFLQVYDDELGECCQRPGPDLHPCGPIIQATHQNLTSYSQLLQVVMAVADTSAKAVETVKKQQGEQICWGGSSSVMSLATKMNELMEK
UniProt Q8WVV9, sequence (Q8WVV9 whole entry, looked up): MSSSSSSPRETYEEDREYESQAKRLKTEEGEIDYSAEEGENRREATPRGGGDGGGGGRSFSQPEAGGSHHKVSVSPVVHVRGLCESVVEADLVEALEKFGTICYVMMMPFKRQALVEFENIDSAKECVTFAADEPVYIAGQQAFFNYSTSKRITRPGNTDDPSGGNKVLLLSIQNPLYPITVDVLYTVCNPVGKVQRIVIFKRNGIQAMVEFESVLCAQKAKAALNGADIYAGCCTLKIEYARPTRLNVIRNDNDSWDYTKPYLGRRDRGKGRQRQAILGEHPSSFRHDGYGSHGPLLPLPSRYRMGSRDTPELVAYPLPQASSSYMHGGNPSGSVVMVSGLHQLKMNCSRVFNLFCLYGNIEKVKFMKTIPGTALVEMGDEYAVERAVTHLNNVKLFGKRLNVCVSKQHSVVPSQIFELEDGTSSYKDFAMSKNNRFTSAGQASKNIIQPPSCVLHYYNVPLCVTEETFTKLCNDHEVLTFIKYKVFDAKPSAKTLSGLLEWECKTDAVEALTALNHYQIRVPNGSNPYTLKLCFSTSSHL
UniProt Q8N201, sequence (Q8N201 whole entry, looked up): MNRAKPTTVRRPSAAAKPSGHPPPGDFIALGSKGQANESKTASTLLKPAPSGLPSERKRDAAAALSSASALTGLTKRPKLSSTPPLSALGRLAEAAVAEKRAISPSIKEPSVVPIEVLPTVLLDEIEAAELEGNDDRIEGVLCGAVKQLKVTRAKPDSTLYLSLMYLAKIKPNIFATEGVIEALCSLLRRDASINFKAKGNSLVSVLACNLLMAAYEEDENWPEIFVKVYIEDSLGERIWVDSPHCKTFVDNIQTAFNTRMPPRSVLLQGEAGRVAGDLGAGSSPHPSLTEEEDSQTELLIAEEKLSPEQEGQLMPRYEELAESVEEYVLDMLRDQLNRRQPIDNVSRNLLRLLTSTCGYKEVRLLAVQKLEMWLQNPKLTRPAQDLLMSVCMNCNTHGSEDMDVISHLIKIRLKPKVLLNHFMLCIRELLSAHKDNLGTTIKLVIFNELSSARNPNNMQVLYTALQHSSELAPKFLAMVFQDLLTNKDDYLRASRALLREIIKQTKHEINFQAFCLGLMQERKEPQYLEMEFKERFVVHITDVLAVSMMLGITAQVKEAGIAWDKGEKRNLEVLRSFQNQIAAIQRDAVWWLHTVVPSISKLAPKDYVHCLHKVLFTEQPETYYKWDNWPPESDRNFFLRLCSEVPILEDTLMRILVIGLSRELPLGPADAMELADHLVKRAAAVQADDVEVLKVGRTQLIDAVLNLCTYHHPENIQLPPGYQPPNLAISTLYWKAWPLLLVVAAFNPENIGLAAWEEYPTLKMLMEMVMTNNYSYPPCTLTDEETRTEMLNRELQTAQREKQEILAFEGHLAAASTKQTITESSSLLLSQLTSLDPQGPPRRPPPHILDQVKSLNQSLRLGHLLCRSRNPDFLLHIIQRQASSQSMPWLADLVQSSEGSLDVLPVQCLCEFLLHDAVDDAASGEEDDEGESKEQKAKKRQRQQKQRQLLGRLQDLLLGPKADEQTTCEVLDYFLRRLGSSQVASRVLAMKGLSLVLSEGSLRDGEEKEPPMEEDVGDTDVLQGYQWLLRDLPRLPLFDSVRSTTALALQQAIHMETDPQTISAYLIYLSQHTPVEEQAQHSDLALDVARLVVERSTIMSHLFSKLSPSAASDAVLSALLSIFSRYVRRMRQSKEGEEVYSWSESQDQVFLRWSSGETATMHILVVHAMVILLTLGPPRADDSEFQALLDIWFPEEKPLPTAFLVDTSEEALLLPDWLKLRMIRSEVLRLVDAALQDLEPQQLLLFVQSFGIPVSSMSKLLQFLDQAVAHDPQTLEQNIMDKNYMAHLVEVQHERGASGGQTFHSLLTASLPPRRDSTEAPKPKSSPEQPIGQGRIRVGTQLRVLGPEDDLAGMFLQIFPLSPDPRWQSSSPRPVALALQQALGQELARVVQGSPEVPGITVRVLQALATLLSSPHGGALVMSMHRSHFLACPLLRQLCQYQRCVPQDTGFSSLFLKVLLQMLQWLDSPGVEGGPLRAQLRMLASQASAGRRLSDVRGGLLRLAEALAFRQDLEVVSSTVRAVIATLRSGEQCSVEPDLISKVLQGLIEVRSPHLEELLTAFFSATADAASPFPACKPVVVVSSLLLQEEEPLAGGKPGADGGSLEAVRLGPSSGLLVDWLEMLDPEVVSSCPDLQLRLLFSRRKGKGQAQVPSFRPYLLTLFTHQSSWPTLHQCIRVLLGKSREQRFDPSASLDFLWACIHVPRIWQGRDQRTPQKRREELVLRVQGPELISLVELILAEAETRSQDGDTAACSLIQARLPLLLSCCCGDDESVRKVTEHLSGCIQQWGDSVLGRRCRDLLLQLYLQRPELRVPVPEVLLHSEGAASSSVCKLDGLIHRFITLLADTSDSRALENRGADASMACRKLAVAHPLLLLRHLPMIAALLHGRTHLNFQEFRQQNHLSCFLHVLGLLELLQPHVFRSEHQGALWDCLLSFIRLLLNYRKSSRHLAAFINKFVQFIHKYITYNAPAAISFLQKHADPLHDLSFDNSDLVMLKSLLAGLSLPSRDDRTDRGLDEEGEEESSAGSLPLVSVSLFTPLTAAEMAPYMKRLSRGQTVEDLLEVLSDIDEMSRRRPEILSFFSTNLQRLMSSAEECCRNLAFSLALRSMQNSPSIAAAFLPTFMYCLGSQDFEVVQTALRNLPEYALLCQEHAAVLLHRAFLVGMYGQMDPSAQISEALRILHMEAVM
UniProt Q6AI08, sequence (Q6AI08 whole entry, looked up): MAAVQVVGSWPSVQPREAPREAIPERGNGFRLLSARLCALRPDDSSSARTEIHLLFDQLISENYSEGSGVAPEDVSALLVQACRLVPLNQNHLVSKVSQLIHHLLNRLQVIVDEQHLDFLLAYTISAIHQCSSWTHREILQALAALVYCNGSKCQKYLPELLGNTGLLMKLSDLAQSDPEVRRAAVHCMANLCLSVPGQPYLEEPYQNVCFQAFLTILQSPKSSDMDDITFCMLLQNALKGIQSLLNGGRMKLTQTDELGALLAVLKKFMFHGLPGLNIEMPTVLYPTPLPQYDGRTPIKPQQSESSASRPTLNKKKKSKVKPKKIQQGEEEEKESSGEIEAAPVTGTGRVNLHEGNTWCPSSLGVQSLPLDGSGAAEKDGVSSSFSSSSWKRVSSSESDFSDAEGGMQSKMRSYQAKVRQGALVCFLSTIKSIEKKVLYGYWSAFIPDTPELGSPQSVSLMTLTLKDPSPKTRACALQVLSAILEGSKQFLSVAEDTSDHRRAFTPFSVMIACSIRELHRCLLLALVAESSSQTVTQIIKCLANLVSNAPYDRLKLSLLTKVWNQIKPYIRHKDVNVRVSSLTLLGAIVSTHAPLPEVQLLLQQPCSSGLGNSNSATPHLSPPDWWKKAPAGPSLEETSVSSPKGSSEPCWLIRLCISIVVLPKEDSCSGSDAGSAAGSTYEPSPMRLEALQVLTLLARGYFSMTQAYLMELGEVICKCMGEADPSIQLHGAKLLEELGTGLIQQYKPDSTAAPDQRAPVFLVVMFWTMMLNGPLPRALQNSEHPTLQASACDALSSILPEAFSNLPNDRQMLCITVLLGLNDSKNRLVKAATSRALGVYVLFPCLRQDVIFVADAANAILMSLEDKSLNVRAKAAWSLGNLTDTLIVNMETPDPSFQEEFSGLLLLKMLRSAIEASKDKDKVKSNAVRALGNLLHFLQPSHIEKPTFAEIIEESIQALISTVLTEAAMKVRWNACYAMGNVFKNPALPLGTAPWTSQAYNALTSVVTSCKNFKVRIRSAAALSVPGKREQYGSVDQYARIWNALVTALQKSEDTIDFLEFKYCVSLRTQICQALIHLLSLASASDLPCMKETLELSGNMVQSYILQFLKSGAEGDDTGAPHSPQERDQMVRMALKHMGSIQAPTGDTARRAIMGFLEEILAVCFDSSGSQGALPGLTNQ
UniProt P32780, sequence (P32780 whole entry, looked up): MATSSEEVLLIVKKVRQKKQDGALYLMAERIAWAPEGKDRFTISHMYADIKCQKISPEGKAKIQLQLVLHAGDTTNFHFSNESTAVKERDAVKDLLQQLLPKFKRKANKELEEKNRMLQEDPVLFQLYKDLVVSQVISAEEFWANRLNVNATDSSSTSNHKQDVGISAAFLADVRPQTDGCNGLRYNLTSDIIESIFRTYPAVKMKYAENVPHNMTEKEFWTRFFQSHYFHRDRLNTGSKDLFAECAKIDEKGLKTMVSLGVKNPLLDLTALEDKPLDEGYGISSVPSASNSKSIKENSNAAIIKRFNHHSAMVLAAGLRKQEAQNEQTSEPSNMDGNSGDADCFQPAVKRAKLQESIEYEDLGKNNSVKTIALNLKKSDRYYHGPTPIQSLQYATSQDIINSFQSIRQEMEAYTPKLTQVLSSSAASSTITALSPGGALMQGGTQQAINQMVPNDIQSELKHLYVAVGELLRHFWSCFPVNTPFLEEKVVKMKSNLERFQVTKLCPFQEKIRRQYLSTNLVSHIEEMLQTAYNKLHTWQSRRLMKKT

Row | Target | log2 fold change [1] | log2 fold change [2] | log2 fold change [3] | log2 fold change [4] | log2 fold change [5] | log2 fold change [6] | log2 fold change [7] | log2 fold change [8] | log2 fold change [9] | log2 fold change [10] | log2 fold change [11] | log2 fold change [12] | log2 fold change [13] | log2 fold change [14] | log2 fold change [15] | log2 fold change [16] | log2 fold change [17] | log2 fold change [18] | log2 fold change [19] | log2 fold change [20]
1 | HECTD4 (UniProt J3KPF0) | 0.017 | -0.024 | 0.001 | 0.007 | -0.032 | -0.028 | -0.036 | 0.032 | 0.021 | 0.009 | 0.04 | 0.035 | 0.014 | 0.009 | -0.09 | 0.037 | 0.007 | 0.043 | 0.006 | -0.024
2 | IMMT (UniProt Q16891) | -0.015 | 0.006 | -0.018 | -0.045 | -0.017 | -0.007 | 0.038 | 0.003 | 0.011 | 0.031 | -0.016 | -0.006 | 0.004 | -0.046 | 0.015 | 0.015 | -0.005 | -0.212 (active) | 0.01 | -0.012
3 | HAUS7 isoform 2 (UniProt Q99871) | 0.082 | 0.105 | -0.002 | -0.031 | 0.05 | -0.003 | 0.028 | -0.031 | 0.021 | -0.054 | -0.054 | 0.006 | 0.002 | 0.005 | -0.06 | -0.021 | 0.073 | -0.173 | 0.044 | -0.025
4 | HNRNPLL (UniProt Q8WVV9) | -0.024 | 0.016 | 0.005 | 0.005 | -0.004 | -0.019 | -0.012 | 0.026 | 0.024 | 0.021 | 0.004 | 0.046 | 0.018 | 0.008 | -0.027 | -0.004 | -0.006 | -0.013 | -0.001 | 0.034
5 | IRAK4 (UniProt Q9NWZ3) | 0 | 0.195 | 0 | -0.018 | -0.01 | -0.018 | -0.011 | -0.018 | 0.008 | -0.041 | -0.028 | -0.005 | 0.107 | -0.085 | -0.022 | 0.063 | 0.001 | 0.19 | 0.045 | -0.022
6 | HAUS2 (UniProt Q9NVX0) | 0.145 | 0.1 | 0.054 | 0.058 | 0.003 | 0.026 | -0.079 | -0.017 | 0.023 | -0.021 | -0.076 | -0.005 | 0.097 | 0.018 | 0.038 | 0.036 | 0.141 | -0.089 | 0.048 | -0.007
7 | GTF2H1 (UniProt P32780) | 0.023 | 0.023 | 0.026 | 0.003 | -0.005 | 0.036 | -0.022 | 0.001 | 0.054 | 0.015 | 0.013 | 0.014 | 0.014 | -0.021 | -0.028 | -0.028 | -0.042 | -0.075 | 0.018 | -0.012
8 | ITPKA (UniProt P23677) | 0.043 | -0.009 | 0.007 | -0.044 | 0.011 | 0.023 | 0.002 | -0.012 | 0.022 | 0.026 | -0.007 | 0.019 | 0.041 | -0.105 | -0.065 | -0.03 | 0 | 0.054 | 0.013 | -0.045
9 | HEATR6 (UniProt Q6AI08) | 0.045 | -0.036 | 0.064 | -0.031 | -0.051 | 0.033 | -0.069 | -0.004 | 0.083 | -0.009 | 0.052 | 0.031 | 0.109 | -0.076 | -0.019 | 0.073 | -0.001 | -0.008 | -0.007 | 0.064
10 | HSPA8 (UniProt P11142) | -0.02 | -0.002 | -0.015 | -0.003 | 0.001 | -0.022 | 0.005 | -0.013 | -0.002 | 0.009 | -0.024 | 0.003 | -0.035 | -0.031 | -0.003 | 0.002 | -0.005 | 0.014 | -0.001 | 0.004
11 | INTS7 (UniProt Q9NVH2) | 0.012 | 0.061 | 0.083 | -0.024 | 0.023 | 0.023 | -0.09 | 0.543 (active) | 0.007 | 0.039 | -0.059 | -0.058 | 0.335 | -0.073 | 0.013 | 0.028 | 0.027 | 0.039 | 0.005 | -0.057
12 | GSTZ1 (UniProt G3V4T6) | 0 | 0 | 0.014 | -0.019 | 0.004 | 0.01 | 0.036 | -0.02 | -0.003 | -0.016 | -0.013 | -0.024 | 0.018 | -0.101 | -0.02 | -0.029 | -0.116 | 0.087 | -0.012 | -0.018
13 | ISCA1 isoform 2 (UniProt Q9BUE6) | 0.049 | -0.001 | 0.04 | -0.028 | -0.069 | -0.276 | -0.006 | 0.031 | -0.029 | -0.016 | 0.007 | -0.059 | 0.028 | 0.042 | 0.03 | -0.051 | 0.425 (active) | -0.21 | 0.028 | 0.021
14 | INTS1 (UniProt Q8N201) | -0.103 | 0.177 | 0.053 | -0.007 | -0.052 | -0.052 | 0.038 | -0.032 | 0.035 | 0.026 | 0.042 | -0.096 | -0.01 | 0.044 | -0.033 | 0.007 | 0.06 | -0.041 | 0 | -0.002
15 | HNRNPD isoform 3 (UniProt Q14103) | -0.081 | -0.065 | -0.046 | 0.104 | -0.026 | -0.096 | -0.052 | 0 | 0.036 | -0.007 | 0.024 | -0.028 | -0.033 | 0.128 | 0.014 | 0.077 | -0.077 | -0.023 | 0.048 | -0.066
